In PubChem BioAssay one finds composite z-score, composite Z-score and z-score data, which are given here for five compounds.

The structures appear in SMILES notation. Calls of active or inactive are those of the source.

The target of assay [1] is Albumin (Bos taurus) (UniProt P02769). In words: bovine serum albumin binders on microarray, profiling panel, artefact control for SMM control protein annotation, biochemical, small-molecule microarray, Alexa647 label, 635/667 nm fluorescence (AID 1118).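 Also: score merges 667 nm emission intensity and signal-to-noise per printed compound spot.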 The settings on record: BSA-A647 binding, fluorescence 635 nm, higher = more signal.
A short description of assay [2]: small-molecule microarray binders of probe aXIP, primary screen, biochemical, NeuroSMM set, 635/667 nm fluorescence (AID 1119).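 Also: probe is the protein aXip251-270 applied at 1 µg/mL to compound-printed slides; binding of probe to printed compounds measured as 667 nm fluorescence plus signal to noise.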 The settings on record: higher = more signal, called active from +8 up or from −8 down.
Assay [3] can be described thus: small-molecule binders of probe aNOTCH3, primary screen, biochemical, small-molecule microarray, 635/667 nm fluorescence (AID 1120).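 Also: probe is a biotin-tagged antibody raised against NOTCH3 rather than NOTCH3 protein; score merges spot fluorescence near 667 nm with spot signal to noise.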 Particulars: higher = more signal.
A short description of assay [4]: small-molecule binders of probe aNOTCH2, primary screen, biochemical, small-molecule microarray, 635/667 nm fluorescence (AID 1121).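 Also: score merges feature fluorescence read at 667 nm with its signal to noise.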 Particulars: higher = more signal.
Assay [5] deals with Carbonic anhydrase 2 (Homo sapiens) (UniProt P00918). Description: CAII small-molecule binders, profiling panel, biochemical, small-molecule microarray, Alexa647-labelled CAII (AID 1122). The settings on record: CAII-A647 binding fluorescence, higher = more signal.
Assay [6] is described as follows: COS7 lysate on small-molecule microarray, probe aHis, 635 nm (AID 1123).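 Also: z-score combines 667nm fluorescence intensity with signal-to-noise per printed compound spot.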 Particulars: COS7 cell lysate, fluorescence, higher = more signal.
A short description of assay [7]: compound binding in COS7 lysate, probe aLAP1, primary screen, cell lysate, small-molecule microarray (AID 1124).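 Also: lysate comes from COS7 cells expressing LAP1 and is applied at 0.3 µg/mL; score merges spot fluorescence near 667 nm with signal-to-noise over triplicate slides.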 The settings on record: probe aLAP1, fluorescence, higher = more signal.
Assay [8] concerns Sam68 (KHDRBS1). In words: Sam68 small-molecule binders, primary screen, biochemical, small-molecule microarray, 635 nm fluorescence (AID 1125).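 Also: score merges 667 nm channel intensity with signal to noise over triplicate slides.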 Particulars: small-molecule microarray binding, higher = more signal.
Assay [9] relates to Chordin-like protein 2 (CHRDL2). Description: CHRDL2 small-molecule binders, primary screen, biochemical, small-molecule microarray, 635 nm fluorescence (AID 1126).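 Also: printed compound slides probed with Chrdl2 protein at 4 µg/mL for 1 h at 4 C; score merges 667 nm emission intensity with signal to noise over three replicate slides.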 The settings on record: small-molecule microarray binding, fluorescence 635 nm; higher = more signal.
The target of assay [10] is Concanavalin-A (Canavalia ensiformis) (UniProt P02866). In words: ConA small-molecule binders, primary screen, artefact control for SMM control protein annotation, biochemical, small-molecule microarray, Alexa647 label, 635 nm (AID 1127).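 Also: z combines 667 nm emission intensity with signal-to-noise across three replicate slides.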 The settings on record: ConA-A647 binding fluorescence, higher = more signal.
The nature of assay [11]: anti-His antibody binders, primary screen, artefact control for SMM control protein annotation, biochemical, small-molecule microarray, 635 nm fluorescence (AID 1128).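 Also: score merges feature fluorescence with signal-to-noise for each printed compound spot.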 The settings on record: anti-His Alexa647 antibody binding, higher = more signal.
For assay [12], the system named is Human papillomavirus type 1a E7 protein (residues 1-88). In words: HPV1a E7 small-molecule binders, primary screen, biochemical, small-molecule microarray, residues 1-88, 635 nm (AID 1129). Particulars: small-molecule microarray binding, fluorescence 635 nm; higher = more signal.
Assay [13] deals with Focal adhesion kinase 1 (Homo sapiens) (UniProt Q05397). In words: small-molecule microarray binders of FAK, primary screen, biochemical, 635/667 nm fluorescence, BSA, DTT (AID 1130).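 Also: composite of spot emission at 667 nm and signal to noise over triplicate slides.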 Particulars: PTK2 binding, 635 nm fluorescence, higher = more signal.
Assay [14] has as its system Fibrinogen (Alexa647-labelled). Description: fibrinogen binders on compound microarrays, profiling panel, artefact control for SMM control-protein annotation, biochemical, small-molecule microarray, 635/667 nm fluorescence (AID 1131).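 Also: z-score merges 667 nm fluorescence with per-spot signal-to-noise over triplicate slides.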 Particulars: fibrinogen-A647 binding fluorescence, higher = more signal.
The target in assay [15] is Follistatin (Homo sapiens) (UniProt P19883). In words: follistatin binders on small-molecule microarrays, primary screen, biochemical, small-molecule microarray, 635/667 nm fluorescence (AID 1132). The settings on record: FST binding, 635 nm fluorescence, higher = more signal.
Assay [16] concerns the target Fibroblast growth factor 2 (Homo sapiens) (UniProt P09038). Description: FGF2 binders on small-molecule microarrays, primary screen, biochemical, small-molecule microarray, 635/667 nm fluorescence (AID 1133). The settings on record: small-molecule microarray binding, FGF2, fluorescence 635/667; higher = more signal.
Assay [17] can be described thus: mitochondrial membrane potential change in A549 cells, profiling panel, cell-based, JC-1 fluorescence, basal, 24 h, 100 nL (AID 1138).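 Also: A549 lung adenocarcinoma cells under basal conditions with no added stimulus; test concentration not given here.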 The settings on record: higher = more signal.
The subject of assay [18] is Lefty1. Description: Lefty1 binders on small-molecule microarrays, primary screen, biochemical, small-molecule microarray, 635/667 nm fluorescence (AID 1139). The settings on record: small-molecule microarray binding, fluorescence 635/667; higher = more signal.
Assay [19] concerns wheat germ agglutinin (Triticum aestivum), Alexa647-labelled. Description: wheat germ agglutinin binders on compound microarrays, profiling panel, artefact control for SMM control-protein annotation, biochemical, small-molecule microarray, 635/667 nm fluorescence (AID 1140).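 Also: score merges 667 nm feature emission with signal to noise over triplicate slides.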 The settings on record: WGA-A647 binding, 635 nm fluorescence, higher = more signal.
Assay [20] concerns the target Luciferin 4-monooxygenase (Photinus pyralis) (UniProt P08659). Description: firefly luciferase enzyme inhibitors, primary screen, biochemical, luminescence, purified enzyme, 2006 set (AID 1141).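 Also: cell-free assay with purified firefly luciferase at 100 ng per well in PBS; test concentration not given here.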 Particulars: SteadyGlo luminescence, 30 min, higher = more signal, called active from +8 up or from −8 down.

Sequence of Concanavalin-A (Canavalia ensiformis) (P02866 whole entry, looked up): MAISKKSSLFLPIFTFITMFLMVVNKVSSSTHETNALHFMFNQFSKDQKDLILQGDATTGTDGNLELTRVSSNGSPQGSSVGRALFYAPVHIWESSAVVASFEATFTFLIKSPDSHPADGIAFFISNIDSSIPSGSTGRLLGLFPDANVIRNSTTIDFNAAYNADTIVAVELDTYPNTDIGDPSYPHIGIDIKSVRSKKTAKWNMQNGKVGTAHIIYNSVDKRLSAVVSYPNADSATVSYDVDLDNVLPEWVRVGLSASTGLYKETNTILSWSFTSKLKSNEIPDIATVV
Sequence of Luciferin 4-monooxygenase (Photinus pyralis) (P08659 whole entry, looked up): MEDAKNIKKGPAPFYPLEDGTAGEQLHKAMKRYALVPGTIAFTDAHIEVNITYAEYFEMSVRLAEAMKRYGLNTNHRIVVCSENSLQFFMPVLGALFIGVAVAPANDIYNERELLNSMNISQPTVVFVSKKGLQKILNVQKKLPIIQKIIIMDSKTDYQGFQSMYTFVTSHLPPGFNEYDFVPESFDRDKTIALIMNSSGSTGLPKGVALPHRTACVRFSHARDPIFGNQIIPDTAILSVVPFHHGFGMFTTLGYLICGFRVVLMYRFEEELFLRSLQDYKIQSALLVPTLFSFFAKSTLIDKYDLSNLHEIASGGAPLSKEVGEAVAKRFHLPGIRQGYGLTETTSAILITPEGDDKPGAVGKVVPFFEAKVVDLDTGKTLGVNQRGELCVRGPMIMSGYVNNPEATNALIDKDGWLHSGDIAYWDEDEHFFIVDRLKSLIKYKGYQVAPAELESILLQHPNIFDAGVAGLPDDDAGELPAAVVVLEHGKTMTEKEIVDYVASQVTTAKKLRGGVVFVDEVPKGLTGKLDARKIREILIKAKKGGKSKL
Sequence of Follistatin (Homo sapiens) (P19883 whole entry, looked up): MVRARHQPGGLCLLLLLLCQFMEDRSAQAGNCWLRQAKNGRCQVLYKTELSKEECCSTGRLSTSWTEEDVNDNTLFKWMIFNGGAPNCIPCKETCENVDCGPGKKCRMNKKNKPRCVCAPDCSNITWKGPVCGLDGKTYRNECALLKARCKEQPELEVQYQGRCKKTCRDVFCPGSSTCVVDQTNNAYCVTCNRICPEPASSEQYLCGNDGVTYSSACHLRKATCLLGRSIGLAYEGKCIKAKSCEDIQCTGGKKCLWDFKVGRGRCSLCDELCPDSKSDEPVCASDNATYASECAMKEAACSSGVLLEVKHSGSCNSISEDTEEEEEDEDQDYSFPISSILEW
Sequence of Fibroblast growth factor 2 (Homo sapiens) (P09038 whole entry, looked up): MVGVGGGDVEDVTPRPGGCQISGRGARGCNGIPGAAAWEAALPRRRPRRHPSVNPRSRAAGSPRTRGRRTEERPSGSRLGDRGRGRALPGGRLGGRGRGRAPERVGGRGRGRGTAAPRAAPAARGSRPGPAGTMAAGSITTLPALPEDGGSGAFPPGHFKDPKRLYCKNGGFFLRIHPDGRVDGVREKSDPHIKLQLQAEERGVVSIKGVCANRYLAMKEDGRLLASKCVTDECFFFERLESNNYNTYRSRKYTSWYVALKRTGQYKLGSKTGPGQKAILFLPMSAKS
Sequence of Albumin (Bos taurus) (P02769 whole entry, looked up): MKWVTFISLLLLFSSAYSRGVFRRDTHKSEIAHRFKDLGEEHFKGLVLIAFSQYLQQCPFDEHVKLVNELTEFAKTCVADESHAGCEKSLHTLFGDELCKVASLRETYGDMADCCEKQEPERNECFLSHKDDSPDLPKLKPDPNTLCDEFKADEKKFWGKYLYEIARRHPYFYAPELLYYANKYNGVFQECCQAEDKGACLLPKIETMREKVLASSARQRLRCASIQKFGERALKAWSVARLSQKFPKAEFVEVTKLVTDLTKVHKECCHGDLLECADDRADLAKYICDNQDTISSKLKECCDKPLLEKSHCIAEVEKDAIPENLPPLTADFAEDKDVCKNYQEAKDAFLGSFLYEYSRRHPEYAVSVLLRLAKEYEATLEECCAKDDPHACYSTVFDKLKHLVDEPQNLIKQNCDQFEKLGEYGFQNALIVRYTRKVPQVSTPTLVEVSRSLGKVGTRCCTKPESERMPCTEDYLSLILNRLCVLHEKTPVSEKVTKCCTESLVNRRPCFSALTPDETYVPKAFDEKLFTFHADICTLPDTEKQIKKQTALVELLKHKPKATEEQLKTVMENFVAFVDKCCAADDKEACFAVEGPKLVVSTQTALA
Sequence of Focal adhesion kinase 1 (Homo sapiens) (Q05397 whole entry, looked up): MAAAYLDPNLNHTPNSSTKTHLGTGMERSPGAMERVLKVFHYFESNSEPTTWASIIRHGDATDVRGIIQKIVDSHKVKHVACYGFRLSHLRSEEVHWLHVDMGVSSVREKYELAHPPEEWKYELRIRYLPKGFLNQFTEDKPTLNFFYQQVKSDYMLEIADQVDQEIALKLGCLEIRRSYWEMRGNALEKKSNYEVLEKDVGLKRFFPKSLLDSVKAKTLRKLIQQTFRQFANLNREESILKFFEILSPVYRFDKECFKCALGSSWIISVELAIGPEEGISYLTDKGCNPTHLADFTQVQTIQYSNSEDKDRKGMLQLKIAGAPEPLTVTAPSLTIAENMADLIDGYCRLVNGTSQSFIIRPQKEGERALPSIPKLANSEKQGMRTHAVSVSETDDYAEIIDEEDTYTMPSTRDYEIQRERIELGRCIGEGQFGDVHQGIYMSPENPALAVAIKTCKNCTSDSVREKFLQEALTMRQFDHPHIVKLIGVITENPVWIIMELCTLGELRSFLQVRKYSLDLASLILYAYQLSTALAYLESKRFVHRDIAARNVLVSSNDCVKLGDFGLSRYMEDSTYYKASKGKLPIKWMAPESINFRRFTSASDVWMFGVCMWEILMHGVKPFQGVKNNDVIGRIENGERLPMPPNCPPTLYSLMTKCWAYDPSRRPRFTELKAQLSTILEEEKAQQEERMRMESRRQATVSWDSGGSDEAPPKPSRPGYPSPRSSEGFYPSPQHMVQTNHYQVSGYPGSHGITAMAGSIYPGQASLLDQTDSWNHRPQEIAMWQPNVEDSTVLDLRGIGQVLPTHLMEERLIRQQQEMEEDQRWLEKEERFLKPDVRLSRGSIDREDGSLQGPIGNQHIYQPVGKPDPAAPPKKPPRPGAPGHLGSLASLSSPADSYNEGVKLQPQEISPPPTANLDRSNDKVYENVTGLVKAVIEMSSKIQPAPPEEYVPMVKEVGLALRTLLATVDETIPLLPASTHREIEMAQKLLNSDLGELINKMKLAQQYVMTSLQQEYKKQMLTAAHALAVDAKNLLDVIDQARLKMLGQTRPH

With `CCOC(=O)C[C@H]1[C@H](OC(=O)Cc2ccc3c(c2)OCO3)[C@@H](NC(=O)C2CCCCC2)c2cc(OCCCO)ccc2N1C(=O)Cc1ccc(OC)cc1`, the composite z-score is 0.343 in [1]; 0.369 in [3]; -0.0993 in assay [4]; 0.231 in assay [5]; 0.557 in assay [6]; 0.366 in [7]. For the same compound, the composite z-score in [8] was 1.15; in [9] it was 0.107; in [10] it was 0.343; in [11], 0.135; in assay [12], 0.807; in assay [13], 0.673. Further, the composite z-score was found to be 0.66 in assay [14]; 0.139 in assay [15]; 0.221 in [16]; 0.333 in assay [18]; 0.0679 in [19]. Also, in assay [2], the composite Z-score is -0.145 (inactive). In addition, the z-score was 2.5 in assay [17] and -1.27 (inactive) in assay [20].
In the case of `Cc1cc(C)c(C(O)C2C=CC3C(=O)N(C)C(=O)C3N2Nc2ccccc2)c(C)c1` (stereo not given), the composite z-score in [1] was 0.72; in assay [3], 1.35; in assay [4], 0.818; in assay [5] it was 0.784; in assay [6], 1.2; in assay [7], 0.781. Besides, the composite z-score in assay [8] came out at 0.485; in assay [9], 0.452; in [10], 0.143; in assay [11], 1.83; in assay [12], 0.496; in assay [13], 0.471. For the same compound, the composite z-score in assay [14] was 0.992; in assay [15] it was 0.72; in assay [16], -0.0568; in [18], -0.765; in assay [19], 0.847. The composite Z-score in assay [2] was 2.43 (inactive). For the same compound, the z-score in [17] was 0.362; in assay [20], 0.568 (inactive).
In the case of `COC(=O)C(CC#Cc1ccc2c(c1)[C@]1(C(=O)N2)[C@H](C(=O)NC[C@H](O)c2ccccc2)[C@H]2C(=O)O[C@H](c3ccccc3)[C@H](c3ccccc3)N2[C@@H]1c1ccc(OCCO)cc1)C(=O)OC`, the composite z-score in assay [1] is 0.516; in assay [3], 1.4; in assay [4], 0.146; in [5], 0.556; in assay [6], 2.94; in assay [7], 0.811. Further, the composite z-score came to 1.27 in [8]; 0.75 in assay [9]; 1.02 in [10]; 1.5 in assay [11]; 1.21 in assay [12]; 0.538 in [13]. In addition, the composite z-score in [14] stood at 0.957; in assay [15] it was 1.25; in [16], 0.937; in assay [18], 1.69; in assay [19], 1.21. Besides, the composite Z-score in assay [2] is 2.12 (inactive). The z-score was -1.32 in assay [17] and -1.83 (inactive) in assay [20].
As for `[N-]=[N+]=NCc1ccccc1C[C@]1(C(=O)NCC(O)CO)N=C(c2ccc(OCCCO)cc2)O[C@H]1c1ccccc1N=[N+]=[N-]` (stereo not given in full), the composite z-score in assay [1] is 0.675; in assay [3] it was 0.254; in assay [4], -0.0059; in [5], 0.652; in assay [6], 1.57; in assay [7] it was 0.0131. Besides, the composite z-score in assay [8] is 0.283; in [9] it was -0.44; in assay [10] it was 0.565; in [11], 2.99; in [12] it was 1.12; in assay [13], 1.66. Also, the composite z-score is 0.188 in [14]; -0.181 in assay [15]; -0.189 in assay [16]; -0.923 in assay [18]; 0.541 in assay [19]. Also, in assay [2], the composite Z-score is 0.529 (inactive). The values for the z-score in assay [17] and in [20] were 1.63 and -6.49 (inactive), respectively.
For `CCCNC(=O)[C@@H]1c2ccccc2C(=O)N(Cc2ccccc2)[C@H]1c1ccc(CO)cc1`, the composite z-score in assay [1] was -0.271; in assay [3], 0.0631; in assay [4], -0.0715; in assay [5], 0.202; in assay [6], 1.1; in assay [7], -0.036. Moreover, the composite z-score in assay [8] was 0.22; in assay [9] it was -0.592; in assay [10], 1.01; in assay [11] it was 1.88; in [12], -0.081; in assay [13], -0.255. The composite z-score was 0.213 in assay [14]; 0.122 in [15]; -0.193 in assay [16]; -0.82 in assay [18]; 0.935 in assay [19]. Further, the composite Z-score in assay [2] is 0.842 (inactive). Moreover, the z-score in assay [17] was -0.109; in [20] it was -0.322 (inactive).
